From PubChem BioAssay AID1671192 (National Center for Advancing Translational Sciences (NCATS), 2021) come the findings set out here.

Results filed as inconclusive are left out. Unmarked numbers belong to inactive results. Calls follow the shape of the dose curve; as a rule, active = well fitted curve in the direction sought with a large enough effect; inconclusive = small, poorly fitted or top-dose-only effect, or another doubt; inactive = no such curve, though single readings can be large or run the other way.

For the test, the target named is Polyunsaturated fatty acid lipoxygenase ALOX15 (Homo sapiens) (UniProt P16050). Kind of test: Counterscreen qHTS for inhibitors of human arachidonate 12S-lipoxygenase (ALOX12): ALOX15 Assay. Also: 0% is about no effect. The following applies: purified ALOX15 enzyme activity; series mostly up to 110 µM; activity change, negative = inhibition: at the top concentration. The method in brief: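 Xylenol orange–ferric complex formation, read as the 573 nm to 405 nm absorbance ratio, tracks product from 50 uM arachidonic acid turned over for 30 min at RT. Enzyme is 40 nM ALOX15, pH 7.5 HEPES buffer, compound-preincubated 15 min.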
Chain of Polyunsaturated fatty acid lipoxygenase ALOX15 (Homo sapiens) (P16050 whole entry, looked up): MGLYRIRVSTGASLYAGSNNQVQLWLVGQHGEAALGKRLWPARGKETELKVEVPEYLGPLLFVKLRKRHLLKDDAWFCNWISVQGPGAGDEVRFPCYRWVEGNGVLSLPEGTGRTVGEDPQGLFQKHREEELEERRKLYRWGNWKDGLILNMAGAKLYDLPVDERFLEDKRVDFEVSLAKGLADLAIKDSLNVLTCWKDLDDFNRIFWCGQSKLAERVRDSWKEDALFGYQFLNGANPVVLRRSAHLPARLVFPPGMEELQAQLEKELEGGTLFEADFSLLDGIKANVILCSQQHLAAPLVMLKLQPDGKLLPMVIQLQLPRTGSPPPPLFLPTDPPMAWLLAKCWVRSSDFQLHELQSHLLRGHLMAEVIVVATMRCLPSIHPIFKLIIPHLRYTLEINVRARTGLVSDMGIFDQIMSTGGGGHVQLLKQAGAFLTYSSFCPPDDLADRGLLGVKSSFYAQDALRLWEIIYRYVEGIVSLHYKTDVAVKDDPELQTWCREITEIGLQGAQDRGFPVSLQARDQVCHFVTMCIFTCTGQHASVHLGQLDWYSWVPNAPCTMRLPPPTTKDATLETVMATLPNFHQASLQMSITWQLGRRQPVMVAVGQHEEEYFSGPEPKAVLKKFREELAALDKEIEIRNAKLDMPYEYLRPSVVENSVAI
On the technique in general: The purpose of a counterscreen is to sort out artefacts and off-target activity.
As for `NCc1ccc(-c2ccc(OC(F)(F)F)cc2)cc1`, the “activity change, negative = inhibition” value is 29.9% [at 146 µM]. The value for `O=C(c1ccccc1F)N1CCc2nc(C3CC3)nc(-c3ccc(Cl)cc3)c2C1` was -19.9%.

As to `CN1CCC(C(=O)N2Cc3ccccc3CC3(CCCN(CC4CCNCC4)C3)C2)CC1` (configuration not stated), the “activity change, negative = inhibition” value was -6.02%. Then `O=C1NCc2ccccc2CC12CCCN2Cc1cnc2ccccc2c1` (configuration not stated), with -16.9%; and `O=C1NC(=NC2CCCC2)C2(CCCN(Cc3ccsc3)C2)N1c1cc(F)cc(F)c1` (configuration not stated), with -2.59%; and `O=C(NC1CC1)c1cc(C2CC2)nc2onc(C3CCNC3)c12` (configuration not stated), with -20.2% [at 146 µM]. For `Cc1ccc(-c2cccc(CN3CCCC(c4nc5ccc(F)cc5c(=O)[nH]4)C3)c2)c(C)c1` (configuration not stated), the “activity change, negative = inhibition” value is 131%. Then `COCCNC(=O)c1cc(-c2ccc(OC)cc2)nc2onc(C3CCCN3)c12` (configuration not stated), with -14.5%; and `CN1CC(=O)N(C2CCCNCC2)Cc2c1ncnc2N1CCN(c2ccccn2)CC1` (configuration not stated), with -0.605%.

Take `CNC(C)c1ccc(Oc2ccccc2)cc1` (configuration not stated): the “activity change, negative = inhibition” value is 6.86% [at 146 µM]. `CNC(C)c1cccc(OC)c1` (configuration not stated): the “activity change, negative = inhibition” value was -2.15% [at 233 µM]. Turning to `COc1ccccc1NC1CN(C(=O)OC(C)(C)C)C1`, the “activity change, negative = inhibition” value was -12.5% [at 146 µM]. As to `COc1cccc(N2C(=O)NC(=NC3CCCCC3)C23CCN(C(=O)c2ccccc2OC)C3)c1` (configuration not stated), the “activity change, negative = inhibition” value is -28.5%. The value for `NCc1ccccc1-c1ccc(O)cc1` was -16.9% [at 146 µM]; that for `CC(=O)NCCC(=O)N1Cc2ccccc2CC2(CCCN2CCc2ccc(C)cc2)C1` (configuration not stated) was 12.2%; that for `O=C(c1cc(C2CC2)nc2onc(C3CCCN3)c12)N1CCC(F)CC1` (configuration not stated) was -8.64%. The value for `Cn1nc(C2CCCN2)c2c(C(=O)NCc3ccc(F)cc3)cc(C3CC3)nc21` (configuration not stated) was -22.9%; that for `CN1CC(=O)N(C2CCCNC2)Cc2c(NC3CCC3)ncnc21` (configuration not stated) was -24.9% [at 146 µM]; that for `Cc1ccc(-c2cccc(C=O)c2)cc1Cl` was -27.3% [at 233 µM]. The value for `CC(C)NC(=O)NC1CC2(CCN(C(=O)Cc3ccc(O)cc3)CC2)c2ccccc21` (configuration not stated) was -18.7%; that for `Cc1cc(C(=O)NC2CC2)c2c(C3CCNCC3)noc2n1` was -15.2% [at 146 µM]; that for `CN1CC(=O)N(C2CCCNCC2)Cc2c(NCc3ccc4c(c3)OCO4)ncnc21` (configuration not stated) was 12.4%.

In the case of `O=C(c1cn2c(n1)CN([S+](=O)([O-])c1cccc(C(F)(F)F)c1)CC2)N1CCOCC1`, the “activity change, negative = inhibition” value is -11.9%. The value for `O=C1NCc2ccccc2CC12CCN(Cc1ccnc3ccccc13)CC2` was -17.8%; that for `C[S+](=O)([O-])N1Cc2ccccc2CC2(CCN(CC3CCNC3)CC2)C1` (configuration not stated) was 6.88%.

In the case of `O=C(c1ccc2c(c1)OCO2)N1CCCC1c1nnc2n1CCNC2` (configuration not stated), the “activity change, negative = inhibition” value is -14.1%. Then `CN1CCC(C(=O)N2Cc3ccccc3CC3(CCCCN3CC3CCNCC3)C2)CC1` (configuration not stated), with -19.6%; and `O=C(N1CCCC1)N1CCN(c2ccc(Cl)nn2)C(=O)C1`, with -13.1% [at 146 µM]. The value for `O=C(c1ccncc1)N1CCN(c2ccc(Cl)nn2)C(=O)C1` was -6.67% [at 146 µM]. Take `COc1ccc(CN2CC3(C2)C(=O)Nc2ccccc23)cc1`: the “activity change, negative = inhibition” value was -29.7% [at 146 µM]. The value for `CCN(CC)CC(C)NC` (configuration not stated) was -25.9% [at 343 µM]; that for `COc1ccc(CNc2ncnc3c2CN(C2CCNCC2)C(=O)CN3C)cc1` was -36.3%. The value for `O=C1NCc2ccccc2CC12CCN(Cc1ccc(F)cc1)C2` (configuration not stated) was -11.6% [at 146 µM]. On to `Cc1ccc2nc(C3CCN(Cc4ccc(-c5cccs5)cc4)CC3)[nH]c(=O)c2c1`, for which the “activity change, negative = inhibition” value is -12%.

For `CC(C)NCCN1CCCC1`, the “activity change, negative = inhibition” value was -12.6% [at 343 µM]. Then `COc1ccc(CNc2ncnc3c2CN(C2CCNC2)C(=O)CN3C)cc1OC` (configuration not stated), with -20.1%; and `Cc1cc(C(=O)NCc2cccs2)c2c(C3CCNC3)noc2n1` (configuration not stated), with -7.35% [at 146 µM].
